{
  "source": "PubChem BioAssay (NCATS)",
  "note": "Records with an inconclusive call do not appear. A number with no mark means an inactive call. The call rests on the fitted dose curve; in most records, active means well fitted inhibition curve with a large enough effect; inconclusive means small, poorly fitted or top-dose-only effect; inactive means flat fitted curve, though single readings scatter. On the % scale 0 is the no-effect control and ±100 the full control effect.",
  "data": [
    {"biological_target": "Calcium and integrin-binding protein 1 (Homo sapiens) (UniProt Q99828)", "sequence (Q99828 whole entry, looked up)": "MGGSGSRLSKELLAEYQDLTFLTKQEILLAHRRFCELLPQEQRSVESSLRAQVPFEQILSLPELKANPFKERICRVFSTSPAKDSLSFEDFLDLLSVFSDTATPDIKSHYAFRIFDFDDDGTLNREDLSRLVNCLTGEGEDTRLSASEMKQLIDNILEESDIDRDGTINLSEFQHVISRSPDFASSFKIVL", "experiment": "Primary qHTS for Identification of Calcium Integrin Binding Protein 1 (CIB1) Competitor (AID 1508620);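 further: GST tagged CIB1 binding a fluorescein labelled alphaIIb integrin peptide tracer; top concentration of the series differs between compounds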", "details": "CIB1-GST / FITC-alphaIIb peptide fluorescence polarization; series mostly up to 57.7 µM; activity change, negative = inhibition: at the top concentration", "outline": "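Fluorescence polarization competition: CIB1-GST (1 uM final) preincubated with compound 15 min at room temperature, then FITC-labeled alphaIIb peptide (100 nM final) added for another 15 min. Polarization read at Ex 480/Em 540.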", "values": [
      {"smiles": "C[C@@H]1CC[C@]2(C(=O)O)CC[C@]3(C)C(=CCC4[C@@]5(C)C[C@@H](O)[C@H](O)[C@@](C)(CO)C5CC[C@]43C)C2[C@H]1C", "note": "(some centres not stated)", "activity change, negative = inhibition": "-3.65%"},
      {"smiles": "C[C@@H](CC[C@@H]1[C@@]2(C)CCCC(C)(C)C2CC[C@@]1(C)O)CC(=O)O", "note": "(some centres not stated)", "activity change, negative = inhibition": "-1.78%"},
      {"smiles": "C=CC(C)(O)CC/C=C(\\C)C1CC=C(C)C(=O)O1", "note": "(configuration not stated)", "activity change, negative = inhibition": "-0.496% [at 114 µM]"},
      {"smiles": "C[C@H]1CC[C@@]2(OC1)O[C@H]1CC3C4CC[C@H]5C[C@@H](O)CC[C@]5(C)C4CC(=O)[C@]3(C)[C@H]1[C@@H]2C", "note": "(some centres not stated)", "activity change, negative = inhibition": "4.85%"},
      {"smiles": "COc1cc(O)c2c(c1)C1(OC2=O)C(C)=CC(=O)C1O", "note": "(configuration not stated)", "activity change, negative = inhibition": "-8.42% [at 114 µM]"},
      {"smiles": "OC[C@H]1O[C@@H](OCc2ccccc2)[C@H](O)[C@@H](O)[C@@H]1O", "activity change, negative = inhibition": "-0.0502% [at 114 µM]"},
      {"smiles": "C[C@@H]1CCC2C(C)(C)[C@H](O)[C@H](O)C[C@]2(C)[C@@]12Cc1c(O)cc3c(c1O2)CN(CCCC(=O)O)C3=O", "note": "(some centres not stated)", "activity change, negative = inhibition": "2.85%"},
      {"smiles": "COC(=O)C(CC1(O)c2ccccc2N2C(=O)C(C)(C)N(O)C21)n1cnc2ccccc2c1=O", "note": "(configuration not stated)", "activity change, negative = inhibition": "-2.34%"},
      {"smiles": "Cc1cc(-n2c(=O)[nH]c(=O)n(C)c2=O)ccc1Oc1ccc(SC(F)(F)F)cc1", "activity change, negative = inhibition": "1.19% [at 114 µM]"},
      {"smiles": "CC(=O)O[C@@H]1[C@@H](O)[C@H](C)O[C@@H](O[C@H]2[C@@H]3C=CO[C@@H](O[C@@H]4O[C@H](CO)[C@@H](O)[C@H](O)[C@H]4OC(C)=O)[C@@H]3[C@@]3(CO)O[C@@H]23)[C@@H]1OC(=O)/C=C/c1ccc(O)cc1", "activity change, negative = inhibition": "3.23% [at 30.2 µM]"},
      {"smiles": "CC(=O)OC1CC2(C)C(CCC(C)C23Cc2c(O)cc4c(c2O3)CNC4=O)C(C)(C)C1O", "note": "(configuration not stated)", "activity change, negative = inhibition": "-3.18%"},
      {"smiles": "CC1(C)CC[C@]2(C(=O)O[C@@H]3O[C@H](CO)[C@@H](O)[C@H](O)[C@H]3O)CC[C@]3(C)C(=CCC4[C@@]5(C)C[C@H](O)[C@H](O[C@@H]6OC[C@@H](O)[C@H](O)[C@H]6O)[C@@](C)(CO)C5CC[C@]43C)C2C1", "note": "(some centres not stated)", "activity change, negative = inhibition": "-4.12% [at 30.2 µM]"}
    ]}
  ]
}
